High-throughput results (PubChem BioAssay)
In the library only some 3.7% were active in any assay of this set; here they are far more common.
RE007 growth inh: less growth of the S. pombe RE007 Vpr strain. S. pombe RE007 Vpr strain, BacTiter-Glo ATP luminescence, 24 h. Potency, µM (titrated, usually from 92.2 µM), for inactives: top-dose activity change, negative = less growth, usual class: inhibitors. actives 0.21% (n = 360,000); active means well fitted falling curve with a large enough effect; inconclusive means small, poorly fitted or top-dose-only effect; inactive means no such curve, though single readings can be large or run the other way; further: nearly all actives have a fitted effect of over 50% in size
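Fission yeast RE007 carrying one integrated HIV-1 vpr copy, seeded at OD 0.01 in PMG+AL medium with 23 nL pinned compound. Grown 24 h at 30 degrees; viability read by BacTiter-Glo luminescence after 5 min.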
TbPYK inhibitor: T. brucei pyruvate kinase inhibition; Q57TT1; TbPYK enzyme, Kinase-Glo Plus ATP luminescence, 45 min; Potency, µM (titrated, usually from 76.8 µM), for the others: top-dose activity, negative = inhibition, actives largely listed as inhibitors; actives 0.12% (n = 410,000); further: nearly all actives have a fitted effect of over 50% in size
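Screened from lowest to highest concentration, compounds were pinned into TbPYK/substrate mixtures, and ADP (130 uM final) was added. Plates sat at room temperature for 45 min prior to Kinase-Glo Plus detection by luminescence.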
Sm TGR block: inhibitors of Schistosoma mansoni thioredoxin glutathione reductase; Potency, µM (highest dose often 114 µM), for the others: at the highest dose activity change, negative = inhibition, most hits filed as inhibitors; purified TGR, DTNB reduction, TNB absorbance 405 nm; Q962Y6; actives 3% (n = 360,000); AID 485364; further: nearly all actives have a fitted effect of over 60% in size
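TGR 20 nM + NADPH 100 uM (dispensed conc.), cpd preinc 15 min RT; start with NADPH (500 uM addition) then DTNB (15 mM addition). Kinetic TNB absorbance, 405 nm filter. Four-parameter Hill fit across titration.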
FMDV inh: blocks foot and mouth disease virus | AID 1159524 | Potency, µM (highest dose often 57.9 µM), for inactives: top-dose activity change, negative = inhibition, hits mostly inhibitors | actives 1.2% (n = 410,000) | FMDV antiviral cell-based qHTS; calls by dose curve; tested in HEK293T cells; further: read-out not given here; nearly all actives have a fitted effect of over 45% in size
* hit, by the source's call; ? = inconclusive; . = no result shown. Unless noted, the call rests on the fitted dose curve; in most records, active means well fitted curve in the direction sought with a large enough effect; inconclusive means small, poorly fitted or top-dose-only effect, or another doubt; inactive means no such curve, though single readings can be large; an effect the other way counts as inactive or inconclusive. On the % scale 0 is the no-effect control and ±100 the full control effect; potency means the concentration at half of the fitted maximal effect.

SMILES	RE007 growth inh	TbPYK inhibitor	Sm TGR block	FMDV inh
COc1ccc(-c2c(C#N)c(N)nc3c2CCc2ccccc2-3)cc1OC	-5%	4%	-1%	16µM*
O=c1ccc(N=Nc2ccccc2)ccc1O	?	?	-3%	-21%
Cc1ccc(CNc2ncnc3sc(C(=O)N4CCCC(C(N)=O)C4)c(C)c23)o1 (centres undefined)	.	.	.	-20%
O=S(=O)(c1ccc(Br)cc1)c1cnc2ccccc2n1	-4%	1%	14µM*	?
C=CCN1C(=O)N/C(=C/c2ccc(C)o2)C1=O	?	?	32µM*	12%
CCN(C(=O)Cn1ncc2c(=O)oc3ccccc3c21)c1ccccc1F	.	1%	43%	-9%
Cc1cc(C)n2c(=O)c3ccc(Cl)cc3nc2c1C#N	-11%	-12%	3%	31%
CCCCNC(=O)CS(=O)Cc1nc(-c2ccc(C)cc2)oc1C (centres undefined)	24%	-6%	45µM*	0%
COc1cccc(-c2nc(CS(=O)CC(=O)N3CCN(c4cccc(C(F)(F)F)c4)CC3)c(C)o2)c1 (centres undefined)	.	-3%	?	?
CCOC(=O)C1CCN(C(=O)CS(=O)Cc2nc(-c3ccc(C)cc3)oc2C)CC1 (centres undefined)	0%	2%	4µM*	-11%
O=C(NC(=S)Nc1cccc2cc(O)ccc12)c1ccccc1Br	2%	1%	35µM*	-7%
COC(=O)/C(=C/c1cn(C(C)=O)c2ccccc12)[N+](=O)[O-]	-7%	-9%	3.5µM*	-28%
CCn1c2ccccc2c2cc(NC(=O)c3coc(=O)c(Br)c3)ccc21	.	.	-17%	.
CC[C@H]1OC(=O)[C@H](C)C(=O)[C@H](C)[C@@H](O[C@@H]2O[C@H](C)C[C@H](N(C)C)[C@H]2O)[C@](C)(OC)C[C@@H](C)C(=O)[C@H](C)[C@H]2N(CCCCn3cnc(-c4cccnc4)c3)C(=O)O[C@]12C	.	.	.	-10%
CCC(C)NC(=O)Cn1c(=O)c2cccn2c2ccc(F)cc21 (centres undefined)	.	1%	-8%	-23%
COCCCNc1oc(COc2ccc(Cl)cc2Cl)nc1C#N	11%	2%	20µM*	-18%
COc1ccc(CNC(=O)c2cnn(-c3ccc(C)cc3)c2-n2cccc2)cc1OC	.	-1%	2%	?
O=C(CSc1n[nH]c(-c2ccccc2Cl)n1)NCCc1ccccc1	.	-6%	-4%	-10%
Cc1cc(=O)[nH]c2nnc(SCc3ccccc3F)n12	.	-9%	7%	-1%
COc1ccc(C2=NS(=O)(=O)N(C)C(C(=O)NCc3ccccc3)=C2)cc1OC	-2%	-6%	7%	-23%
CCN(C(=O)C(C)N1C(=O)/C(=C/c2ccco2)SC1=S)C1CCS(=O)(=O)C1 (centres undefined)	12%	?	40µM*	-7%
O=C(c1cnn2c(C(F)(F)F)cc(-c3ccco3)nc12)N1CCc2ccccc2C1	15%	-1%	13µM*	-13%
N=c1c2c(-c3ccccc3)c(-c3ccccc3)n(Cc3ccco3)c2ncn1Cc1ccco1	12%	1%	?	25µM*
Oc1c(C(c2ccc(Cl)cc2)N2CCCC2)cc(Cl)c2cccnc12 (centres undefined)	-14%	-1%	3.2µM*	-28%
O=C(NCc1ccccc1)c1nc(S(=O)(=O)Cc2ccccc2)ncc1Cl	-6%	-6%	8.9µM*	32µM*
SMILES	RE007 growth inh	TbPYK inhibitor	Sm TGR block	FMDV inh
Cc1ccc(-c2cc(-c3ccc(C)cc3)[n+](-c3ccccc3)c(-c3ccc(C)cc3)c2)cc1	-13%	1%	-4%	7.1µM*
Cc1ccccc1C(=O)N1CCN(c2ccc(NC(=O)c3cccc(OC(C)C)c3)cc2)CC1	12%	3%	0%	16µM*
CC(C)(C)c1ccc(OCCSc2nc(-c3cccs3)nc3cc(=O)[nH]n23)cc1	.	-4%	?	-29%
CCN(Cc1ccncc1)Cc1ccc2c(c1)CN(C(=O)c1ccccc1)CCO2	.	.	.	-2%
S=C(NCc1cccnc1)Nc1ccc(Cl)cc1	-10%	-4%	40µM*	24%
Cc1ccc(NP(=O)(c2ccccc2)c2nc3ccccc3s2)cc1 (centres undefined)	-4%	1%	16µM*	116%
COc1cccc(Cn2c(CNC(=O)Cc3cccc(C)c3)nc3cccnc32)c1	.	0%	2%	1%
